Consider 16 molecules from PubChem BioAssay (EPA / NIEHS).

Calls of active or inactive are those of the source. How the source made its calls: active means hit-call score of the fitted dose curve at least 0.9, where 1 is the maximum; inactive means score below 0.9.

The test is described as follows: CCTE_Simmons_MITO_inhib_resp_rate: CCTE's HepG2 Seahorse XF Respirometric Screening Assay at Inhibited Respiratory State [full ETC block], Simmons Lab (AID 2284006). As to conditions: actives raise or lower the signal. On the procedure:
CCTE_Simmons_MITO is cell-based, respirometric assay using HepG2 cells and a Seahorse XF Analyzer to measure oxygen consumption rates over four temporal phases spanning a total of 72 minutes: pre-injection (pre-treatment), basal (following test compound injection), maximal (following FCCP uncoupler injection), and inhibited (following rotenone/antimycin A injection)CCTE_Simmons_MITO_inhib_resp_rate is one of 4 assay components calculated from the CCTE_Simmons_MITO assay. It is designed to make measurements of inhibited respiration using a form of respirometric reporter, as detected with […] signals by Seahorse XF96 technology. Data from the assay component CCTE_Simmons_MITO_inhib_resp_rate was analyzed at the endpoint, CCTE_Simmons_MITO_inhib_resp_rate_OCR, with bidirectional fitting relative to DMSO as the negative control and baseline of activity. Using a type of respirometric reporter, measures of inhibited respiration for gain or loss-of-signal activity can be used to understand cellular oxygen consumption as it relates to cellular respiration. To generalize the intended target to other relatable targets, this assay endpoint is annotated to the mitochondria intended target family, where the subfamily is respiration.
Test chemicals were administered as a titrated series of 7 concentrations from 125 nM up to 100 uM [final] prior to kinetic endpoint detection at 6 minute intervals [3 min mix followed by 3 minutes measure] for 72 minutes. Three biological replicates of technical singles were run for every chemical concentration tested. Dimethylsulfoxide [DMSO] was used as the vehicle control. The electron transport chain inhibitor fenpyroximate was used as the positive control for decreased basal respiration and was administered as a titrated series of 6 concentrations from 250 nM up to 2.75 uM [final] with technical triplicates for the top concentration only. The uncoupler 2,4-dintirophenol was used as the positive control for increased basal respiration and was administered as a titrated series of 6 concentrations from 938 nM up to 40 uM [final] with technical triplicates for the top concentration only. A Seahorse XF Analzyer is required to measure the response.
In the case of `Cc1nn(C)c(Oc2ccccc2)c1C=NOCc1ccc(C(=O)OC(C)(C)C)cc1`, the molecule was called inactive.
On the same count and under the same terms, as for `O=C(O)C1(C(=O)Nc2ccc(Cl)cc2Cl)CC1`, the entry is “inactive”; as for `CC(C)(c1ccc(O)cc1)c1ccc(O)cc1`, “inactive”; as for `CCCCC(CC)COC(=O)c1ccccc1C(=O)O` (stereo unspecified), “inactive”.
Same read-out and setting: the same measure for `CCCCOC(=O)C(C)Oc1ccc(Oc2ccc(C(F)(F)F)cn2)cc1` (stereo unspecified): “inactive”; for `N[C@@H](Cc1cc(I)c(Oc2ccc(O)c(I)c2)c(I)c1)C(=O)O`: “inactive”.
For `CCOC(=O)NCCOc1ccc(Oc2ccccc2)cc1`, the outcome was inactive.
Take `O=C(Nc1ccc([N+](=O)[O-])cc1Cl)c1cc(Cl)ccc1O`: the half-maximal activity concentration (AC50) is 1.36 µM (active).
For the molecule `O=C(c1ccc(O)cc1O)c1ccc(O)cc1O`, the result was inactive.
Consider `CC(=O)[C@H]1CC[C@H]2[C@@H]3CCC4=CC(=O)CC[C@]4(C)[C@H]3CC[C@]12C`, for which the outcome was inactive.
Consider `CC(C)CCCCCCc1ccc(O)cc1`, for which the call was inactive.
The same measure, in the same setting: as for `N#CSCSc1nc2ccccc2s1`, the entry is “inactive”; as for `Oc1ccc(C(c2ccc(O)cc2)C(Cl)(Cl)Cl)cc1`, “inactive”; as for `CCCCC(CC)CN1C(=O)C2C3C=CC(C3)C2C1=O` (stereo unspecified), “inactive”.
On the same count and under the same terms, as for `CCCCOC(=O)[C@@H](C)Oc1ccc(Oc2ccc(C(F)(F)F)cn2)cc1`, the entry is “inactive”; as for `C=CCOC(Cn1ccnc1)c1ccc(Cl)cc1Cl` (stereo unspecified), “inactive”.
